According to PubChem BioAssay (NCATS):
“And” between values parts separate entries of the source, which are not always exact repeats. Equal entries are not always repeated. Records with an inconclusive call do not appear. Some structures have more than one record in an assay (separate samples or runs), and their calls can disagree. A number with no mark means an inactive call. The source made the active and inactive calls. The call rests on the fitted dose curve; in most records, active means well fitted activation curve with a large enough effect; inconclusive means small, poorly fitted or top-dose-only effect; inactive means no such curve, though single readings can be large or run the other way.

target: Cellular tumor antigen p53 (Homo sapiens) (UniProt P04637); assay: Primary qHTS for small molecule compounds that upregulate eGFP-tagged delta133p53alpha (in N-terminal) cells. (AID 2060322); details: NCI-H358 eGFP-delta133p53alpha fluorescence, 24 h; activation: hits give high values; further: nearly all actives have a fitted effect of over 75% in size;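 on activation: cells pre-induced with doxycycline then dosed without doxycycline; series mostly up to about 56 µM; 0% = DMSO vehicle and 100% = reference activator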
Source text: Assay Development and Screening Technology
National Center for Advancing Translational Sciences (NCATS),
National Institute of Health (NIH), Rockville, Maryland
Cellular senescence (CS) is one of the hallmarks of aging and age-related diseases. Senescent cells are characterized by an irreversible growth arrest, an increase in senescence-associated beta-galactosidase (SA-beta-gal) activity and p16INK4a expression, an activation of the DNA damage response pathways, and the emergence of a senescence-associated secretory phenotype (SASP).
Delta133p53alpha, a human/primate-specific p53 protein isoform, delays or inhibits the induction of CS and SASP in various types of human cells, including progeria-derived fibroblasts, primary normal astrocytes, and CD8+ T lymphocytes. Induction of delta133p53alpha with small molecule compounds may provide therapeutic opportunities for inhibition of senescence/SASP-associated pathologies in progeria syndromes, astrocyte-mediated neuroprotection in neurodegenerative diseases, and possibly prevention and treatment of a wider range of senescence- and aging-associated diseases.
Here we report the development and validation of a cell-based quantitative high throughput screening (qHTS) assay in 1,536-well format. This qHTS assay uses the NCI-H358 cell line with doxycycline-inducible expression of enhanced green fluorescent protein (eGFP)-tagged delta133p53alpha, which allows efficient and highly quantitative measurement of the protein levels.
PROTOCOL TABLE (as described by Inglese J, Shamu CE and Guy RK. 2007)
SEQUENCE No. (e.g., 1, 2, 3, etc.); […] (e.g., Cells, Incubation, Reagent, etc.); VALUE; DESCRIPTION.
1; Cells; 4uL; 800 doxycycline treated cells / well in doxycycline-free media, 1536-well black, clear-bottom low base Aurora microplates.
2; Compounds; 23 nL; Kalypsis pin tool (Wako) equipped with 1536-well pin heads, 5-azacytidine positive control.
3; Incubation; 24 hr; 37C, 5% CO2; 95% relative humidity.
4; Aspiration; 1x; BioTek EL406 washer dispenser (Agilent).
5; Fixing; 3.5% paraformaldehyde, BioTek EL406 washer dispenser (Agilent).
6; Washing; 1x PBS; BioTek EL406 washer dispenser (Agilent).
7; Nuclei staining; 1:1000 dilution of Hoechst 33342 (Thermofisher), BioTek EL406 washer dispenser (Agilent).
8; Incubation; 20 min; in the dark at room temperature.
9; Washing; 2x, 1x PBS (ThermoFisher), BioTek EL406 washer dispenser (Agilent).
10; Reagent; 10 uL; 1x PBS per well, sealed with clear adhesive tape.
NOTES (numbers refer to sequence numbers above).
1. NCI-H358 cells expressing eGFP-tagged delta133p53alpha were grown in T75 culture flasks and treated with doxycycline for 24h, at 10 ng/ml for eGFP-D133p53a cells (N-terminal cell) and 100 ng/ml for D133p53a-eGFP cells (C-terminal cells). Cells were trypsinized, counted using a Counted 3 Automated Cell Counter (Thermo Fisher), and diluted to a concentration of 200,000 cells/ml. A Multidrop Combi Reagent Dispenser (ThermoFisher) was used to dispense 800 cells/well in […] of doxycycline-free media, into 1536-well black/clear bottom low base plates (AuroraMicroplates).
2. After plating cells, 23 nl of compound library, DMSO vehicle control or positive control (5-azacytidine) were transferred by Pin Tool (Wako). The plate map layout was the same for each plate: (column 1) non-doxycycline treated cells + DMSO vehicle control; (column 2) doxycycline treated cells + DMSO vehicle control baseline; (column 3) doxycycline treated cells + positive control 57.5 uM final concentration 5-azacytidine; (column 4) doxycycline treated cells + serial dilution of 5-azacytidine, 16-point 1:2 titration spanning 1.8 nM to […] final concentration; (columns 5-48) doxycycline treated cells + titration of library compounds.
3. Cells were incubated at 37 °C, 5 % CO2, 95% RH with breathable metal lid for 24h.
4-10. […] After two washes, 10 ul of 1X PBS (Thermo Fisher) was dispensed to each well. Clear adhesive plate seals (VWR) were applied and plates stored at 4 °C.
11. […]
Potency means the concentration at half of the fitted maximal effect.

Chain of Cellular tumor antigen p53 (Homo sapiens) (P04637 whole entry, looked up): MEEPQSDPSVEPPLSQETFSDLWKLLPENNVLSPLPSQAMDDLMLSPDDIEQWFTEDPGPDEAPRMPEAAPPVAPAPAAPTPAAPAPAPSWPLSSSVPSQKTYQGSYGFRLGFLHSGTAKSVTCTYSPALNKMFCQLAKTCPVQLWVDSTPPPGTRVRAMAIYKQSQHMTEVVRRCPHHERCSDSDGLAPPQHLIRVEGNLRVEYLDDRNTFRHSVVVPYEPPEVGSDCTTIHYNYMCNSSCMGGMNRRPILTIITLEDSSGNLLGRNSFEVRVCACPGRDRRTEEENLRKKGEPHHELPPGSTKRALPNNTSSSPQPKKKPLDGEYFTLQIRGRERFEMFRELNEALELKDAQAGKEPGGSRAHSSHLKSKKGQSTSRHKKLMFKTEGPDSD

| SMILES | activation | Potency |
| --- | --- | --- |
| Nc1ncn([C@@H]2O[C@H](CO)[C@@H](O)[C@@H]2O)c(=O)n1 | 26.1% |  |
| CC#C[C@]1(O)CC[C@H]2[C@@H]3CCC4=CC(=O)CCC4=C3[C@@H](c3ccc(N(C)C)cc3)C[C@@]21C | 7.02% |  |
| COc1ncnc(NS(=O)(=O)c2ccc(N)cc2)c1OC | 26.8% | 27300 nM (active) |
| C[C@H]1O[C@@H](O[C@H]2CC[C@@]3(C)[C@H](CC[C@@H]4[C@@H]3C[C@@H](O)[C@]3(C)[C@@H](C5=CC(=O)OC5)CC[C@]43O)C2)C[C@H](O)[C@@H]1O[C@H]1C[C@H](O)[C@H](O[C@H]2C[C@H](O)[C@H](O[C@@H]3O[C@H](CO)[C@@H](O)[C@H](O)[C@H]3O)[C@@H](C)O2)[C@@H](C)O1 |  | 1550 nM (active) |
| COc1cc(/C=C/C(=O)OC[C@H]2O[C@@H](OC3OC=C(C(=O)O)C4C(O)CC(C)(O)C34)[C@H](O)[C@@H](O)[C@@H]2O)cc(OC)c1O (stereo not given in full) | -12.2% |  |
| Clc1ncoc1-c1c[nH]c2ccccc12 | 11.5% |  |
| CCOC(=O)[C@H](CCc1ccccc1)N[C@H]1CS[C@H](c2cccs2)CN(CC(=O)O)C1=O | -24.3% and -1.2% |  |
| N=C(N)c1ccc(N)cc1 | -28.3% |  |
| CC1=C[C@H](O)[C@H]2C(C)(C)CCC[C@]2(C)[C@@]1(O)CO | -2.68% |  |
| O=c1[nH]c(=O)c2nc3ccccc3nc2[nH]1 | -4.5% |  |
| C[C@@H](c1ccc2nccn2c1)n1nnc2ncc(-c3cnn(C)c3)nc21 | 2.86% |  |
| CCC(C)/C=C(C)/C=C/C1=CC2=CC(=O)C3(C)OC(C)(O)C(C(=O)OC)C3C2=CO1 (stereo not given) |  | 13100 nM (active) |
| Cn1c(=O)c2[nH]c(Br)nc2n(C)c1=O | -3.95% |  |
| CO/N=C(\C(=O)N[C@@H]1C(=O)N2C(C(=O)O)=C(CSc3nc(=O)c(O)nn3C)CSC12)c1csc(N)n1 (stereo not given in full) | 4.05% |  |
| COc1cc2ncc(-c3ccccc3)nc2cc1OC | -16.1% |  |
| COc1ccc(-c2ccc(-c3cn(C(=O)N4CCCCC4c4ccccc4)nn3)cc2)cc1 (stereo not given) | -8.11% |  |
| CCCCCCCCC(=O)N[C@H](CN1CCCC1)[C@H](O)c1ccc2c(c1)OCCO2 | -1% |  |
| O=S1(=O)c2cccc3cccc(c23)N1CCCN1CCN(c2ccc(F)cc2)CC1 | 8.47% |  |
| CC(=O)c1c(O)cc2c(c1C)C(=O)CC(O)C2 (stereo not given) | -14.5% |  |

| SMILES | activation | Potency |
| --- | --- | --- |
| CN1C2CCCC1CC(NC(=O)c1nn(C)c3ccccc13)C2 (stereo not given) | -4.74% |  |
| C[C@@H]1O[C@@H](O[C@@H]2[C@@H](O)[C@H](O[C@H]3[C@H](O[C@H]4CC[C@@]5(C)C(CC[C@]6(C)C5CC=C5[C@@H]7CC(C)(C)CC[C@]7(C(=O)O[C@@H]7O[C@H](CO)[C@@H](O)[C@H](O)[C@H]7O)CC[C@]56C)C4(C)C)O[C@H](C(=O)O)[C@@H](O)[C@@H]3O)OC[C@H]2O)[C@H](O)[C@H](O)[C@H]1O (stereo not given in full) | -27.5% |  |
| C[N+]1(CC2COC(c3ccccc3)(C3CCCCC3)O2)CCCCC1 (stereo not given) | 10.9% |  |
| C[C@H](Oc1ccc(S(C)(=O)=O)cc1C(=O)N1CCN(c2ncc(C(F)(F)F)cc2F)CC1)C(F)(F)F | 4.46% |  |
| C/C(=C\C(=O)C[C@@]12C(=O)O[C@]3(C)CC[C@H]1C[C@H]23)C(N)=O | 9.92% |  |
| CN1CCN(c2nc3cc(C(F)(F)F)ccc3n3cccc23)CC1 | -11.1% |  |
| CC(=O)Nc1nnc(S(N)(=O)=O)s1 | 21.8% and -10.7% |  |
| Cc1[nH]c(/C=C2\C(=O)Nc3ccc(F)cc32)c(C)c1C(=O)NCCN1CCCC1 |  | 2690 nM (active) |
| COc1ccc(C2CNC(=O)C2)cc1OC1CCCC1 (stereo not given) | 8.47% and 29.3% |  |
| Cc1cc(C)c(/C=C2\C(=O)Nc3ccccc32)[nH]1 | -35.1% |  |
| COc1ccc(C#Cc2ccc(C(=O)N3CCC[C@@H](O)C3)c(F)c2)cc1 | -8.04% |  |
| CCOC(=O)C1=C(C)NC2=C(C(=O)CC(C)(C)C2)C1c1ccc(-c2ccccc2)cc1 (stereo not given) | 5.7% |  |
| N#C[C@@H]1CCCN1C(=O)CNC12CC3CC(CC(O)(C3)C1)C2 | 15% |  |
| Cc1cc2c(cc1S(N)(=O)=O)S(=O)(=O)CCC2 | -27.6% |  |
| C=C1C(OC(C)=O)CCC2(C)CC3(O)OC(=O)C(C)=C3CC12 (stereo not given) | -3.57% |  |
| CC(=O)OC1C[C@]2(C)C(O)CC(C)=C[C@H](OC(=O)c3ccc(O)cc3)C2[C@]1(O)C(C)C (stereo not given in full) | -20.6% |  |
| CC[C@H](C=C[C@@H](C)[C@H]1CC[C@H]2[C@@H]3CC=C4C[C@@H](O)CC[C@]4(C)[C@@H]3CC[C@]12C)C(C)C | -9.05% |  |
| CN1c2ccccc2C(=O)N2CCc3c([nH]c4ccccc34)C21 (stereo not given) | -3.8% | 2690 nM (active) |
| CC(C)(O)CCc1ccc(OCc2cc(-c3cccc(OC(F)F)c3)c3ncccc3c2)cc1 | 8.96% |  |
